# Reference: the supplement of paper PMC8728848
# About 410 targets per protein were measured; listed, in parts, are those with the strongest signals and a random draw of the rest.
# B1: Gal 3 (Homo sapiens), P17931 (protein)
# chain: MADNFSLHDALSGSGNPNPQGWPGAWGNQPAGAGGYPGASYPGAYPGQAPPGAYPGQAPPGAYHGAPGAYPGAPAPGVYPGPPSGPGAYPSSGQPSAPGAYPATGPYGAPAGPLIVPYNLPLPGGVVPRMLITILGTVKPNANILDFQRGNDVAFHFNPRFNENNRRVIVCNTKLDNNWGREERQSVFPFESGKPFKIQVLVEPDHFKVAVNDAHLLQYNHRVKKLNEISKLGISGDIDLTSASYTMI
# Columns and labels:
# Assay in all cases: glycan array binding signal (z-score within array); higher = stronger binding
# Settings in all cases: glycan notation: IUPAC condensed, linker removed
# [1] = molecular target: Fuc(a1-2)Gal(b1-3)GlcNAc(b1-3)Gal(b1-4)Glc
# Outline: (§1)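 Arrays were curated from the Consortium for Functional Glycomics database, 3228 in total, and kept only where the protein sequence was available. Binding is expressed as a within-array Z-score. This score was averaged across arrays of the same protein sequence at different concentrations or buffers and across linkers, and negative values can be read as non-binding.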
# [2] = molecular target: Fuc(a1-2)Gal(b1-3)[Fuc(a1-4)]GlcNAc(b1-3)[Gal(b1-4)GlcNAc(b1-6)]Gal(b1-4)Glc
# Outline: as §1
# [3] = molecular target: Fuc(a1-2)Gal(b1-4)GlcNAc(b1-3)Gal(b1-4)GlcNAc(b1-3)Gal(b1-4)GlcNAc
# Outline: as §1
# [4] = molecular target: Fuc(a1-2)[Gal(a1-3)]Gal(b1-3)GlcNAc(b1-2)Man(a1-3)[Fuc(a1-2)[Gal(a1-3)]Gal(b1-3)GlcNAc(b1-2)Man(a1-6)]Man(b1-4)GlcNAc(b1-4)GlcNAc
# Outline: as §1
# [5] = molecular target: Fuc(a1-2)[Gal(a1-3)]Gal(b1-4)GlcNAc(b1-2)Man(a1-3)[Fuc(a1-2)[Gal(a1-3)]Gal(b1-4)GlcNAc(b1-2)Man(a1-6)]Man(b1-4)GlcNAc(b1-4)GlcNAc
# Outline: as §1
# [6] = molecular target: Fuc(a1-2)[GalNAc(a1-3)]Gal(b1-4)GlcNAc
# Outline: as §1
# [7] = molecular target: Fuc(a1-2)[GalNAc(a1-3)]Gal(b1-4)GlcNAc(b1-2)Man(a1-3)[Fuc(a1-2)[GalNAc(a1-3)]Gal(b1-4)GlcNAc(b1-2)Man(a1-6)]Man(b1-4)GlcNAc(b1-4)GlcNAc
# Outline: as §1
# [8] = molecular target: Fuc(a1-2)[GalNAc(a1-3)]Gal(b1-4)GlcNAc(b1-3)Gal(b1-4)GlcNAc(b1-3)Gal(b1-4)GlcNAc
# Outline: as §1
# [9] = molecular target: Fuc(a1-2)[GalNAc(b1-3)]Gal
# Outline: as §1
# [10] = molecular target: Fuc(a1-3)[Gal(b1-4)]GlcNAc6S
# Outline: as §1
# [11] = molecular target: Gal(a1-3)Gal(b1-4)GlcNAc(b1-3)GalNAc
# Outline: as §1
# [12] = molecular target: Gal(a1-3)[Gal(a1-4)]Gal(b1-4)GlcNAc
# Outline: as §1
# [13] = molecular target: Gal(a1-4)Gal(b1-3)GlcNAc(b1-2)Man(a1-3)[Gal(a1-4)Gal(b1-3)GlcNAc(b1-2)Man(a1-6)]Man(b1-4)GlcNAc(b1-4)GlcNAc
# Outline: as §1
# [14] = molecular target: Gal(b1-3)Gal(b1-4)GlcNAc(b1-2)Man(a1-3)[Gal(b1-3)Gal(b1-4)GlcNAc(b1-2)Man(a1-6)]Man(b1-4)GlcNAc(b1-4)GlcNAc
# Outline: as §1
# [15] = molecular target: Gal(b1-3)GalNAc(a1-3)[Fuc(a1-2)]Gal(b1-4)GlcNAc
# Outline: as §1
# [16] = molecular target: Gal(b1-3)[Neu5Ac(b2-6)]GalNAc
# Outline: as §1
# [17] = molecular target: Gal(b1-4)GlcNAc(b1-2)[Gal(b1-4)GlcNAc(b1-4)]Man(a1-3)[Gal(b1-4)GlcNAc(b1-2)[Gal(b1-4)GlcNAc(b1-6)]Man(a1-6)]Man(b1-4)GlcNAc(b1-4)GlcNAc
# Outline: as §1
# [18] = molecular target: Gal(b1-4)GlcNAc(b1-3)Gal(b1-3)GlcNAc
# Outline: as §1
# [19] = molecular target: Gal(b1-4)GlcNAc(b1-3)Gal(b1-4)GlcNAc(b1-3)Gal(b1-4)GlcNAc
# Outline: as §1
# [20] = molecular target: Gal(b1-4)GlcNAc(b1-3)[GlcNAc(b1-6)]Gal(b1-4)GlcNAc
# Outline: as §1
# [21] = molecular target: Gal3S(b1-4)[Fuc(a1-3)]Glc
# Outline: as §1
# Gal6S(b1-4)Glc = molecular target: Gal6S(b1-4)Glc
# Outline: as §1
# [22] = molecular target: GalNAc(b1-3)Gal(a1-6)Gal(b1-4)Glc
# Outline: as §1
# [23] = molecular target: GlcNAc(a1-6)Gal(b1-4)GlcNAc
# Outline: as §1
# [24] = molecular target: GlcNAc(b1-4)GlcNAc(b1-4)GlcNAc(b1-4)GlcNAc(b1-4)GlcNAc
# Outline: as §1
# [25] = molecular target: GlcNAc(b1-6)Gal(b1-4)GlcNAc
# Outline: as §1
# GlcNAc(b1-6)GalNAc = molecular target: GlcNAc(b1-6)GalNAc
# Outline: as §1
# Kdn(a2-3)Gal(b1-4)Glc = molecular target: Kdn(a2-3)Gal(b1-4)Glc
# Outline: as §1
# Kdn(a2-3)Gal(b1-4)GlcNAc = molecular target: Kdn(a2-3)Gal(b1-4)GlcNAc
# Outline: as §1
# [26] = molecular target: Man(a1-2)Man(a1-6)[Man(a1-3)]Man(a1-6)[Man(a1-2)Man(a1-2)Man(a1-3)]Man
# Outline: as §1
binder,measurement,setting,value
B1,glycan array binding signal (z-score),[1],1.9
same,glycan array binding signal (z-score),[2],-0.331
same,glycan array binding signal (z-score),[3],3.62
same,glycan array binding signal (z-score),[4],3.84
same,glycan array binding signal (z-score),[5],5.09
same,glycan array binding signal (z-score),[6],2.16
same,glycan array binding signal (z-score),[7],4.33
same,glycan array binding signal (z-score),[8],4.1
same,glycan array binding signal (z-score),[9],-0.382
same,glycan array binding signal (z-score),[10],-0.391
same,glycan array binding signal (z-score),[11],0.949
same,glycan array binding signal (z-score),[12],-0.388
same,glycan array binding signal (z-score),[13],-0.389
same,glycan array binding signal (z-score),[14],4.28
same,glycan array binding signal (z-score),[15],2.57
same,glycan array binding signal (z-score),[16],-0.386
same,glycan array binding signal (z-score),[17],2.3
same,glycan array binding signal (z-score),[18],2.35
same,glycan array binding signal (z-score),[19],4.37
same,glycan array binding signal (z-score),[20],-0.307
same,glycan array binding signal (z-score),[21],-0.39
same,glycan array binding signal (z-score),Gal6S(b1-4)Glc,-0.376
same,glycan array binding signal (z-score),[22],-0.388
same,glycan array binding signal (z-score),[23],-0.392
same,glycan array binding signal (z-score),[24],-0.379
same,glycan array binding signal (z-score),[25],-0.389
same,glycan array binding signal (z-score),GlcNAc(b1-6)GalNAc,-0.391
same,glycan array binding signal (z-score),Kdn(a2-3)Gal(b1-4)Glc,-0.391
same,glycan array binding signal (z-score),Kdn(a2-3)Gal(b1-4)GlcNAc,-0.386
same,glycan array binding signal (z-score),[26],-0.379
